# PostGolgi ctrl: growth of the yeast control strain, post-Golgi counter-screen | efflux-deficient yeast background strain, growth absorbance A615, 16 h | inhibition, % at 10 µM | hit rate 5% among 98,000 | AID 738
# CYP2C19 inh: blocks human cytochrome P450 2C19; CYP2C19 Supersomes, luciferin-H EGE luminescence, 30 min; AID 778; inhibition, % at 5 µM; hit rate 21% among 96,000;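 active = CYP2C19 inhibition above a set limit at 5 µM in the primary screen, cut at about 50% in these data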;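 also: plate controls were negative control wells for no effect and 2.5 mM tranylcypromine positive control for full effect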
# Target sequence (P33261 whole entry, looked up): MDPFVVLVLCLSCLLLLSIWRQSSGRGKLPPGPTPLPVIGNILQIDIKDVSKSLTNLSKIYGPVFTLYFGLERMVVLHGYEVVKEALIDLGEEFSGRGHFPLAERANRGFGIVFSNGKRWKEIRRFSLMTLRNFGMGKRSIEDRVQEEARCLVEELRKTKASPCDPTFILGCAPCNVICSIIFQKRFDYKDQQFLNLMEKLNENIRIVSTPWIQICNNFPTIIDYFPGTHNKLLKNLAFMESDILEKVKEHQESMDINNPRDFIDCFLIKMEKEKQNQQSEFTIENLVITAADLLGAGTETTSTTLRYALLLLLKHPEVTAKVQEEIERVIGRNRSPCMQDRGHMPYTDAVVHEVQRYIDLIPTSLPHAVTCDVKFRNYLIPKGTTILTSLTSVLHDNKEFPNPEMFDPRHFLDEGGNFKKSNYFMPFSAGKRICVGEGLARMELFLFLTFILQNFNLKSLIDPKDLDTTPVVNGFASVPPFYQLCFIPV
# CYP2C9 activ: increases human cytochrome P450 2C9 activity; P11712; recombinant CYP2C9, luciferin-H conversion, luminescence; hits give high values; factor 1 = untreated enzyme, 0 = blocked; activation factor at 5 µM; hit rate 1.4% among 96,000;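 active = activation factor of 2 or more for CYP2C9 at a 5 µM dose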;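 also: 0 = sulfaphenazole-blocked wells and 1 = vehicle-only wells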
# PostGolgi yeast: growth inhibition of a yeast mutant, post-Golgi transport screen; post-Golgi transport phenotypic cell assay; inhibition, % at 10 µM; hit rate 0.9% among 98,000;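 also: yeast cells grown in 1536-well plates; yeast grown about 18 h at 30C before absorbance read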
# CYP2C9 inhib: inhibitors of human CYP2C9. CYP2C9 Supersomes, luciferin-H conversion, luminescence. inhibition, % at 5 µM. hit rate 20% among 96,000;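 active = blocking of liver enzyme CYP2C9 beyond about 50% at 5 µM, limit read from the data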
# CYP2C19 act: activators of human cytochrome P450 2C19; P33261; recombinant CYP2C19, luciferin-H EGE luminescence; hits give high values; 0 = fully inhibited enzyme, 1 = untreated enzyme; activation factor at 5 µM; 96,000 tested, under 10 active;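 active = activation factor of at least 2 at 5 µM in the primary screen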;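 also: 0 = wells with 2.5 mM tranylcypromine and 1 = vehicle-only wells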
# Numbers without * were called inactive; . = no result shown. The list is not random: actives were taken first. Their share in the collection is about 32%. Rule as the data show it, unless noted: active = inhibition above about 30%; inactive = the rest.
SMILES,PostGolgi ctrl,CYP2C19 inh,CYP2C9 activ,PostGolgi yeast,CYP2C9 inhib,CYP2C19 act
Cc1ccc(CS(=O)(=O)Cc2ccc(C(=O)NCc3ccccn3)o2)cc1,11,12,1,20,3,0.9
CC(O)CNCCNCc1c(OCc2ccccc2)ccc2ccccc12 (stereo unspecified),-4,25,0.9,-2,12,0.7
CN(c1ccccc1)C(c1ccc(F)cc1)c1nnnn1C1CCCC1 (stereo unspecified),9,90*,0.2,-2,82*,0.1
COC(=O)c1ccc2c(=O)n(CCN3CCOCC3)c(=S)[nH]c2c1,-7,12,1,-1,-4,0.9
COc1ccc(N2CCN(S(=O)(=O)c3ccc(C(=O)NC4CCCC4)cc3)CC2)cc1,5,.,.,-4,.,.
CC(=O)n1c(Cl)c(NC(=O)CCl)c2ccccc21,-2,15,0.9,12,7,0.9
COc1ccc(CN(C(=O)c2nsc(Cl)c2Cl)C(C(=O)NC2CCCCC2)c2ccc(OC)cc2)cc1 (stereo unspecified),11,51*,0.4,3,58*,0.5
CCN(C(=O)c1cccc(F)c1)c1ccccc1C,15,83*,0.4,2,61*,0.2
COc1cc(C2C3=C(Nc4ncnn42)c2ccccc2CC3)cc(OC)c1OC (stereo unspecified),-3,66*,0.3,2,66*,0.3
CCCn1c(SCC(=O)Nc2sc(C)c(C)c2C(=O)OCC)nc2c1c(=O)n(C)c(=O)n2C,3,-3,0.3,-7,66*,1
C/C=C/c1ccc(OCCCCN2C(=O)NC(C)(C)C2=O)c(OC)c1,21,33,0.8,-12,22,0.7
Cc1cc2nc(C3CCN(CC4COc5ccccc5O4)CC3)[nH]c2cc1C (stereo unspecified),34*,54*,0.6,41*,41,0.5
CCOC(=O)c1ccc(NC(=O)c2nn(CC)cc2Br)cc1,9,31,1.5,-6,-45,0.7
CCOC(=O)C1CCCN(CCC(=O)Nc2ccc3c(c2)CCC3)C1 (stereo unspecified),1,18,0.9,1,6,0.8
CNc1nc2c(c(=O)[nH]c(=O)n2C)n1CCOC,-4,6,1,10,4,0.9
Nc1ccc(Sc2nnnn2-c2ccccc2)c(Cl)c1,8,93*,1.1,23,-7,0.1
CCn1c(C(C#N)/C(=N\S(=O)(=O)c2cccs2)c2ccccc2)nc2ccccc21 (stereo unspecified),13,3,0.9,3,12,1
CC(Oc1ccc(Cl)cc1Cl)C(=O)NC1CCSC1=O (stereo unspecified),13,93*,0.6,-6,41,0.1
CCNC(=S)NS(=O)(=O)c1ccc(Cl)cc1,4,4,0.8,2,17,1
COc1ccc(CCNc2nc(-c3sc(C)nc3C)cs2)cc1OC,11,27,0.8,-2,22,0.7
CCOc1ccc2oc(=O)cc(C)c2c1,36*,12,0.9,4,11,0.9
Clc1ccc(Cn2nnc(-c3ccc(CN4CCOCC4)cc3)n2)cc1,51*,21,0.8,82*,15,0.8
Cc1[nH]c(C)c2c(=O)n(-c3ccccc3)ncc12,2,6,1,7,4,0.9
O=C(COC(=O)c1cc(S(=O)(=O)N2CCOCC2)ccc1O)NCC1CCCO1 (stereo unspecified),3,5,0.9,-5,8,1
CCCn1c(O)c(CN2CCCCC2)c(C)c(C#N)c1=O,0,-8,0.4,3,63*,1.1
SMILES,PostGolgi ctrl,CYP2C19 inh,CYP2C9 activ,PostGolgi yeast,CYP2C9 inhib,CYP2C19 act
CC1CC(C)CN(CCCNC(=O)C2CCC(=O)N2C2CCCC2)C1 (stereo unspecified),17,2,0.8,0,23,1
O=C(CCN1CCOCC1)Nc1cccc(Br)c1,3,9,1,6,4,0.9
COc1cc(C(C(=O)NC(C)(C)C)N(Cc2ccc3c(c2)OCO3)C(=O)c2cnccn2)cc(OC)c1OC (stereo unspecified),-3,-1,1.3,9,-27,1
CCN(CC)NC(=S)Nc1ccccc1,18,28,1.2,16,-15,0.7
Cn1c(=O)n(Cc2ccccc2)c(=O)c2c1nc1n2CCS1,-11,57*,0.1,-2,85*,0.4
O=C(O)/C=C\C(=O)Nc1ccccc1C#Cc1ccc(Br)cc1,-1,-3,0.1,23,87*,1
CCOc1cc(S(=O)(=O)N2CCC(Cc3ccccc3)CC2)c(OCC)cc1-n1cnnn1,10,53*,0.3,3,73*,0.5
c1ccc(Oc2cc(-c3ccccc3)ncn2)cc1,-2,66*,0.9,1,13,0.3
CN=Cc1c(NC)nc2c(C)cccn2c1=O,-13,-5,1,-5,-3,1
COc1ccc(CC(=O)Nc2cccc(-c3csc(C)n3)c2)cc1,14,69*,0.4,4,60*,0.3
OCC#CCSc1nnc(-c2ccc(Br)cc2)o1,-1,60*,0.8,1,24,0.4
CC(=Nc1ccc(C)c(C)c1)C1=C(O)CSC1=O,9,65*,0.5,-8,50,0.3
COc1ccc(N(CN2C(=O)c3ccccc3C2=O)C(=O)C(C)C)cc1,13,21,1,4,3,0.8
COC(=O)c1[nH]c2cc(OC)ccc2c1NC(=O)CN1CCN(c2cccc(C)c2)C(C)C1 (stereo unspecified),37*,14,0.7,0,31,0.9
C=CCOC(=O)C1=C(C)Nc2nnnn2C1c1ccc(OC)cc1OC (stereo unspecified),22,20,0.9,-5,12,0.8
COc1ccc(C)cc1-n1nnnc1SCC(=O)N1CCC(C(=O)Nc2nccs2)CC1,3,33,0.8,-5,24,0.7
CC1(C)CC(=O)c2cc(OCC(=O)NCCN3CCOCC3)ccc2O1,25,13,0.9,7,7,0.9
C=CCn1c(NCc2cc(C)ccc2O)nc2ccccc21,5,85*,0.4,-2,64*,0.2
CCOC(=O)C1=C(c2ccccc2)NC(=O)NC1c1ccc(N(C)C)cc1 (stereo unspecified),.,80*,0.9,.,9,0.2
O=C(c1cccc(S(=O)(=O)N2CCCC2)c1)c1nnc(-c2ccncc2)o1,0,78*,0.1,-6,90*,0.2
O=C(COC(=O)CCC(=O)c1ccc2c(c1)OCCO2)NCc1ccc2c(c1)OCO2,4,50,0.2,-1,81*,0.5
CCOC(=O)c1c(-c2ccccc2)nnn1-c1nc(OCC)nc(N2CCCCC2)n1,7,88*,0.4,1,60*,0.1
CCn1c(SCC(=O)NCc2ccco2)nc2c(c1=O)SC(C)C2 (stereo unspecified),7,-7,0.7,4,28,1.1
